In the supplement of paper PMC3898565 one finds cell viability data, which are given here for 29 compounds.

Structures can show the parent of a compound that is named as a salt. ± gives the uncertainty stated by the source.

The test system of this experiment is U87. As to the kind of experiment: cell viability relative to vehicle control; higher = less growth inhibition (less active). Conditions: 10 µM; 72 h.
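Further: viable cell number estimated from Alamar Blue fluorescence read at 560/90, part of a single-dose primary screen of an FDA-approved drug library.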

Consider `O=C(CCNNC(=O)c1ccncc1)NCc1ccccc1`, for which the cell viability amounted to 107.8 ± 0.97%. With `Nc1nnc(-c2cccc(Cl)c2Cl)c(N)n1` the figure was 102 ± 1.2%. With `CN(C)CCOC(C)(c1ccccc1)c1ccccn1` (centres undefined) [doxylamine succinate] the figure was 96.6 ± 1.2%.

As to `C#C[C@]1(O)CC[C@H]2[C@@H]3CCc4cc(O)ccc4[C@H]3CC[C@@]21C`, the cell viability stood at 102 ± 2.1%.

In the case of `CN(C)CCCSc1ccccc1NC(=O)/C=C/c1ccccc1` [Cinanserin], the cell viability worked out at 103.3 ± 0.66%. With `OC[C@H]1O[C@@H](Oc2cc(O)cc(/C=C/c3ccc(O)cc3)c2)[C@H](O)[C@@H](O)[C@@H]1O` the figure was 99.7 ± 3.1%; with `O=C1Nc2ccc(Cl)cc2[C@@](C#CC2CC2)(C(F)(F)F)O1`, 107 ± 1.1%. Turning to `Cc1c(OCC(F)(F)F)ccnc1C[S+]([O-])c1nc2ccccc2[nH]1` (centres undefined), the cell viability stood at 104.7 ± 0.78%. As to `COc1ccccc1OCC(O)CN1CCN(CC(=O)Nc2c(C)cccc2C)CC1` (centres undefined) [Ranolazine dihydrochloride], the cell viability was 102.8 ± 0.94%. Turning to `CC(c1cc2ccccc2s1)N(O)C(N)=O` (centres undefined), the cell viability stood at 104.1 ± 1%.

With `COC(=O)C1=C(C)NC(C)=C(C(=O)OC2CCCN(Cc3ccccc3)C2)C1c1cccc([N+](=O)[O-])c1` (centres undefined), the cell viability came to 104 ± 1.2%. For the compound `Clc1ccc2c(c1)CCc1cccnc1C2=C1CCNCC1`, the cell viability came out at 101.5 ± 0.94%. The same measure for `C[C@H]1C[C@H]2[C@@H]3CCC4=CC(=O)C=C[C@]4(C)[C@@]3(Cl)[C@@H](O)C[C@]2(C)[C@@]1(O)C(=O)CO` [Beclomethasone]: 106 ± 1.5%; for `CCOC(=O)c1ncn2c1CN(C)C(=O)c1cc(F)ccc1-2`: 103 ± 1.8%; for `Fc1ccc([C@@H]2CCNC[C@H]2COc2ccc3c(c2)OCO3)cc1` [Paroxetine]: 101 ± 1.2%. Turning to `NC(=O)N1c2ccccc2CC(=O)c2ccccc21` [Trileptal], the cell viability is 102 ± 2.4%. The same measure for `CCOC(=O)C1(CCCCCCOc2ccc(Cl)cc2)CO1` (centres undefined): 106 ± 1.7%; for `O=C(O[C@H]1[C@H](Oc2ccccc2COC(=O)C2(O)C=CCCC2=O)O[C@H](CO)[C@@H](O)[C@@H]1O)c1ccccc1` (some centres undefined): 104 ± 2.2%.

Consider `CN1CCCCC1CCN1c2ccccc2Sc2ccc([S+](C)[O-])cc21` (centres undefined) [Mesoridazine], for which the cell viability was 105 ± 2.8%.

In the case of `CCCCc1nc(Cl)c(CO)n1Cc1ccc(-c2ccccc2-c2nnn[nH]2)cc1` [LOSARTAN Potassium], the cell viability amounted to 107 ± 1.9%. The same measure for `OCc1cccnc1`: 108 ± 1.5%; for `COc1cc(N)c(Cl)cc1C(=O)NC1CCN(CCCOc2ccc(F)cc2)CC1OC` (centres undefined) [Cisapride]: 103.5 ± 0.4%; for `COc1ccc(C2CNC(=O)C2)cc1OC1CCCC1` (centres undefined): 99.3 ± 1.2%. For `CCCCCNC(=N)N/N=C/c1c[nH]c2ccc(OC)cc12`, the cell viability stood at 108 ± 1.2%.

On to `CCC(=O)NS(=O)(=O)c1ccc(-c2c(-c3ccccc3)noc2C)cc1`, for which the cell viability was 108.7 ± 0.37%. Consider `CNC(=C[N+](=O)[O-])NCCSCc1csc(CN(C)C)n1`, for which the cell viability was 99.1 ± 1.3%. On to `CN(C)CC[C@@H](c1ccc(Br)cc1)c1ccccn1`, for which the cell viability is 104.1 ± 0.82%. The same measure for `CN1CCN(c2nc3cc(C(F)(F)F)ccc3n3cccc23)CC1`: 111 ± 2%. On to `CC(C)NCC(O)c1ccc(NS(C)(=O)=O)cc1` (centres undefined) [Sotalol], for which the cell viability was found to be 101.7 ± 0.99%.
